Reference: PubChem BioAssay (Tox21)
Results filed as inconclusive are left out. Activity calls are given as the source filed them. Unless noted, the call rests on the fitted dose curve; in most records, active means well fitted curve in the direction sought with a large enough effect in the repeat runs; inconclusive means weak or mixed curves; inactive means no such curve, though single readings can be large; an effect the other way counts as inactive or inconclusive.

Key:
[1] = molecular target: Thyrotropin receptor (Homo sapiens) (UniProt P16473); assay: qHTS assay to identify small molecule antagonists of the thyroid stimulating hormone receptor (TSHR) signaling pathway (AID 1259385; calls by dose curve; further: nearly all actives have a fitted effect of over 20% in size)
Thyrotropin receptor (Homo sapiens), sequence (P16473 whole entry, looked up): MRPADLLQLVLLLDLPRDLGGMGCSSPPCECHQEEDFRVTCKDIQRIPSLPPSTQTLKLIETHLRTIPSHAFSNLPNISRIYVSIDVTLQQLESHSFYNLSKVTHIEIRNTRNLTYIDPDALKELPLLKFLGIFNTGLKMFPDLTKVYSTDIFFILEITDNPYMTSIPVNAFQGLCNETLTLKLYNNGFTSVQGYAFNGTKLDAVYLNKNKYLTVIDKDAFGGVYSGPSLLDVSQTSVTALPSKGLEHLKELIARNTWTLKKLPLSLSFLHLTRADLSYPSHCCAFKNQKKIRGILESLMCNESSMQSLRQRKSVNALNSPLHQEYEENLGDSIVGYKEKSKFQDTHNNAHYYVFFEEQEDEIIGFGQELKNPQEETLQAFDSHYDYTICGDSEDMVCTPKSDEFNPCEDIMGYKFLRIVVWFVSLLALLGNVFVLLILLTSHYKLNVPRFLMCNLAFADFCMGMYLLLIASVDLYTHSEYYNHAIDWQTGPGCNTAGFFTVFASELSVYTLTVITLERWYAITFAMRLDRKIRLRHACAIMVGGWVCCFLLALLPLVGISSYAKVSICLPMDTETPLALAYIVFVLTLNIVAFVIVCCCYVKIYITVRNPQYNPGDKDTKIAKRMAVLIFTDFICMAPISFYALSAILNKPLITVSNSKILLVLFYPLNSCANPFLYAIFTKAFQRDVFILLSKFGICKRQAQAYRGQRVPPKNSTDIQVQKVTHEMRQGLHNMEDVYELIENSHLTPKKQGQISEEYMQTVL
Outline: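 Antagonist mode: compound-treated TSHR-expressing HEK293 cells were stimulated with 1.5 ng/mL TSH (final) in presence of Ro20-1724 for 30 min at RT. HTRF cAMP detection after 1 h; each compound tested at 15 concentrations, triplicate.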

[2] = qHTS assay to identify small molecule agonists of the estrogen receptor alpha (ER-alpha) signaling pathway in the presence of an antagonist - cell viability counter screen (AID 1259386); further: series mostly up to about 92 µM; nearly all actives have a fitted effect of over 30% in size
Outline: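 Compounds tested at 15 concentrations for 22 h at 37C alongside 10.0nM (final) ICI-182,780 antagonist, in VM7Luc4E2 cells grown in phenol red-free, charcoal-stripped medium. Viability read by CellTiter-Fluor fluorescence after 1 h reagent incubation.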

[3] = molecular target: Progesterone receptor (Homo sapiens) (UniProt P06401); assay: qHTS assay to identify small molecule agonists of the progesterone receptor (PR) signaling pathway (AID 1346784; calls by dose curve; further: nearly all actives have a fitted effect of over 30% in size)
Progesterone receptor (Homo sapiens), sequence (P06401 whole entry, looked up): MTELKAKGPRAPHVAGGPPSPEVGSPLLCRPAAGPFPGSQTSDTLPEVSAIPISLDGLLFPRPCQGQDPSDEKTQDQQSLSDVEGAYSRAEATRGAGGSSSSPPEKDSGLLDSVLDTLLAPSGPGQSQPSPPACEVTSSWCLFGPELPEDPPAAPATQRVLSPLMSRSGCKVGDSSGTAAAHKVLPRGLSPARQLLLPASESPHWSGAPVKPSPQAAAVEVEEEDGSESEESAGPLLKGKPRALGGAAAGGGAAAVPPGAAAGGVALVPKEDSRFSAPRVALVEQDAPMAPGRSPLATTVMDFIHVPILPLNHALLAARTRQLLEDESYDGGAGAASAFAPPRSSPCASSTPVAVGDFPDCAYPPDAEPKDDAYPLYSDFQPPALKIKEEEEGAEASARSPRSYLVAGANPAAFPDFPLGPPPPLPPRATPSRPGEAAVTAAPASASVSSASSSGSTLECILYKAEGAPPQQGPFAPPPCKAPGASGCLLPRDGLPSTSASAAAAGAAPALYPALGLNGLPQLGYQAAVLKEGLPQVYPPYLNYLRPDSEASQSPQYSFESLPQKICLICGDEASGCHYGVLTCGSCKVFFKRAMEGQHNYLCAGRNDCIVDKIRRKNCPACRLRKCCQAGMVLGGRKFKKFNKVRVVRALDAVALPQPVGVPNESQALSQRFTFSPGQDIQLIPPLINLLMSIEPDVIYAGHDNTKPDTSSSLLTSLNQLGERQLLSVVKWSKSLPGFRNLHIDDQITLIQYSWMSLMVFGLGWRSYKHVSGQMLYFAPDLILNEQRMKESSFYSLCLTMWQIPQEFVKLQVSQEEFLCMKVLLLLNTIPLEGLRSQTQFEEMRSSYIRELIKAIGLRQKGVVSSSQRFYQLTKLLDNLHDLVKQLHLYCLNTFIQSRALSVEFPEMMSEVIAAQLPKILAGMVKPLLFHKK
Outline: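 Reporter assay, GripTite PR-UAS-bla HEK 293T cells: 16 hr exposure to DMSO-dissolved compounds at 37C, 5% CO2, in steroid-depleted (2% charcoal-stripped FBS) medium; beta-lactamase measured by FRET fluorescence.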

[4] = molecular target: Progesterone receptor (Homo sapiens) (UniProt P06401); assay: qHTS assay to identify small molecule antagonists of the progesterone receptor (PR) signaling pathway (AID 1346795; active means well fitted inhibition curve with a large enough effect in the signal ratio in the repeat runs, not every such curve was filed as active; the % refers to the signal ratio)
Outline: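 Stimulus R5020 at 1 nM final; cells HEK293T PR-UAS-bla; medium with 2% charcoal-stripped FBS; compound exposure 16 hr at 37C, 5% CO2; detection by FRET beta-lactamase substrate, 2 hr, room temperature.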

[5] = qHTS assay to identify small molecule antagonists of the progesterone receptor (PR) signaling pathway - cell viability counter screen (AID 1346798); further: series mostly up to about 92 µM; nearly all actives have a fitted effect of over 50% in size
Outline: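 In the same plates used for the beta-lactamase readout, cell viability of compound- and R5020-treated PR-UAS-bla HEK293T cells (16 hr, 37C) was assessed by CellTiter-Glo luminescence.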

[6] = qHTS assay to identify small molecule agonists of the progesterone receptor (PR) signaling pathway - cell viability counter screen (AID 1346799; calls by dose curve; further: nearly all actives have a fitted effect of over 45% in size)
Outline: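 Multiplexed viability read: CellTiter-Glo luminescence, 30 min RT, following LiveBLAzer FRET measurement on PR-UAS-bla HEK293T cells exposed to compounds 16 hr.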

[7] = qHTS assay to identify small molecule antagonists of the TGF-beta/Smad signaling pathway - cell viability counter screen (AID 1346824); further: nearly all actives have a fitted effect of over 50% in size
Outline: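 Cytotoxicity counter-screen run in the same wells as the beta-lactamase Smad reporter read: CellTiter-Glo luminescence after 30 min at room temperature. HEK 293T SBE-bla cells had 5 hr compound exposure at 37 C with TGF-beta1 (0.25 ng/mL stock).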

[8] = qHTS assay to identify small molecule agonists of the TGF-beta/Smad signaling pathway - cell viability counter screen (AID 1346829); further: top concentration of the series differs between compounds; nearly all actives have a fitted effect of over 45% in size
Outline: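 After overnight seating at 37 C and 5% CO2, reporter cells got compounds for 5 hr and FRET substrate for 2 hr; cell viability then came from CellTiter-Glo luminescence.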

[9] = qHTS assay to identify small molecule agonists of the TGF-beta/Smad signaling pathway (AID 1346859; active means well fitted activation curve with a large enough effect in the signal ratio in the repeat runs, not every such curve was filed as active; the % refers to the signal ratio; further: series mostly up to about 77 µM)
Outline: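 Screening used HEK 293T SBE-bla cells at 4,000/well. Test agents: 5 hr, 37 C. Detection: FRET substrate, 2 hr RT, then excitation 405 nm with emissions at 460 and 530 nm.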

[10] = molecular target: Thyrotropin-releasing hormone receptor (Homo sapiens) (UniProt P34981); assay: qHTS assay to identify small molecule antagonists of the thyrotropin-releasing hormone receptor (TRHR) signaling pathway (AID 1346877; active means well fitted inhibition curve with a large enough effect in the repeat runs, not every such curve was filed as active; further: series mostly up to about 51 µM)
Thyrotropin-releasing hormone receptor (Homo sapiens), sequence (P34981 whole entry, looked up): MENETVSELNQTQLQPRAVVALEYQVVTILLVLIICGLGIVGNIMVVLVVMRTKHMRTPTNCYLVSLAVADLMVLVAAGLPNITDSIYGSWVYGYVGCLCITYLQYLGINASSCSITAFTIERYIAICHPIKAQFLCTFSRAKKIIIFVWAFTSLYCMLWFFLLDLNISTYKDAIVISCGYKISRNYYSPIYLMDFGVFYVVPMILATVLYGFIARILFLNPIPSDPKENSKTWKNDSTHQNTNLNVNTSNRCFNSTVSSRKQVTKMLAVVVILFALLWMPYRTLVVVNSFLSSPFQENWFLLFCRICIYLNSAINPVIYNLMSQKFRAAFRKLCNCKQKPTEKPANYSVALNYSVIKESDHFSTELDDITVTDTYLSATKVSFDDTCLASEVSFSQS
Outline: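 Antagonist mode: after a 5 min room-temperature compound exposure, cells were stimulated with 1 nM (final) TRH. Dye-loaded TRHR-HEK293 cells were used, and calcium-dependent fluorescence was followed for 3 min, with 15-point titrations run in triplicate.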

[11] = molecular target: Thyrotropin-releasing hormone receptor (Homo sapiens) (UniProt P34981); assay: qHTS assay to identify small molecule agonists of the thyrotropin-releasing hormone receptor (TRHR) signaling pathway (AID 1346891; calls by dose curve; further: series mostly up to about 58 µM)
Outline: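 Readout was intracellular calcium fluorescence in TRHR-Hek293 cells. Cells were incubated 18 h, dye-loaded 2 h at 37 °C, and treated with compound in agonist mode.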

[12] = Human pregnane X receptor (PXR) small molecule agonists, qHTS cell viability counter screen (AID 1346977); further: nearly all actives have a fitted effect of over 50% in size
Outline: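 In each well, the PXR reporter HepG2 line was checked for viability: CellTiter-Fluor reagent added 23hr post-dosing, fluorescence read after 1hr incubation at 37C.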

[13] = Caspase-3/7 induction in HepG2 cells by small molecules, qHTS assay (AID 1346978); further: nearly all actives have a fitted effect of over 15% in size
Outline: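 Caspase-3/7 induction was measured by Caspase-Glo 3/7 luminescence (30 min, room temperature) after a 17 hr compound exposure of wild-type HepG2 cells seeded at 2,000 per well and pre-incubated 5 hr.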

[14] = Caspase-3/7 induction in CHO-K1 cells by small molecules, qHTS cell viability counter screen (AID 1346979); further: nearly all actives have a fitted effect of over 35% in size
Outline: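 Following a 5hr settling period, CHO-K1 cells at 1,500 per well received DMSO-dissolved compounds. Cell viability was quantified 16hr later by CellTiter-Fluor fluorescence, measured after 1hr with reagent at 37C.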

[15] = Caspase-3/7 induction in CHO-K1 cells by small molecules, qHTS assay (AID 1346980); further: nearly all actives have a fitted effect of over 15% in size
Outline: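 Luminescent Caspase-Glo 3/7 read (30min, room temperature) quantified apoptosis induction. Cells were wild-type CHO-K1, treated with compound for 17hr at 37 C and 5% CO2.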

[16] = molecular target: Nuclear receptor subfamily 1 group I member 2 (Homo sapiens) (UniProt O75469); assay: Human pregnane X receptor (PXR) small molecule agonists, qHTS assay (AID 1346982); further: nearly all actives have a fitted effect of over 35% in size; further: potency means the concentration at half of the fitted maximal effect
Nuclear receptor subfamily 1 group I member 2 (Homo sapiens), sequence (O75469 whole entry, looked up): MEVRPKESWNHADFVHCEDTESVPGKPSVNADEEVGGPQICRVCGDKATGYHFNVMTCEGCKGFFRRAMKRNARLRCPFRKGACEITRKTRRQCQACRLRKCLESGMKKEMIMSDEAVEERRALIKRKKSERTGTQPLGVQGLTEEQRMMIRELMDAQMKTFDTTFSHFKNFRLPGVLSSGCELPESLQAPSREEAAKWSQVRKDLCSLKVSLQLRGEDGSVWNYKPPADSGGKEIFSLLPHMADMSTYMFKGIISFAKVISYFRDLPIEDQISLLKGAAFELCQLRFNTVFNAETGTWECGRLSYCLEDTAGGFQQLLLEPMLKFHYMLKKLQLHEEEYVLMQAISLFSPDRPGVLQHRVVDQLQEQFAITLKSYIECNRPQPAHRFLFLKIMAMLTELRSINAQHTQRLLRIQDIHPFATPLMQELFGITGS
Outline: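 Agonist mode: luminescence from ONE-Glo after 24 h compound exposure at 37C in HepG2 cells carrying hPXR-responsive CYP3A4 luciferase, plated in charcoal-stripped serum medium 5 h beforehand.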

[17] = Caspase-3/7 induction in HepG2 cells by small molecules, qHTS cell viability counter screen (AID 1346981); further: series mostly up to about 92 µM; nearly all actives have a fitted effect of over 30% in size
Outline: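 CellTiter-Fluor fluorescence measured viability in the same wells used for Caspase-Glo 3/7. HepG2 (wild type) at 2,000 cells/well were pre-incubated 5 hr, dosed, and given reagent at 16 hr, with 1 hr further at 37C.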

[18] = molecular target: Nuclear receptor subfamily 1 group I member 2 (Rattus norvegicus) (UniProt Q9R1A7); assay: Rat pregnane X receptor (rPXR) activation by small molecules, qHTS assay (AID 1346983); details: rPXR luciferase reporter cells, One-Glo luminescence, 24 h; max activation: stronger effect = higher value; further: nearly all actives have a fitted effect of over 20% in size
Nuclear receptor subfamily 1 group I member 2 (Rattus norvegicus), sequence (Q9R1A7 whole entry, looked up): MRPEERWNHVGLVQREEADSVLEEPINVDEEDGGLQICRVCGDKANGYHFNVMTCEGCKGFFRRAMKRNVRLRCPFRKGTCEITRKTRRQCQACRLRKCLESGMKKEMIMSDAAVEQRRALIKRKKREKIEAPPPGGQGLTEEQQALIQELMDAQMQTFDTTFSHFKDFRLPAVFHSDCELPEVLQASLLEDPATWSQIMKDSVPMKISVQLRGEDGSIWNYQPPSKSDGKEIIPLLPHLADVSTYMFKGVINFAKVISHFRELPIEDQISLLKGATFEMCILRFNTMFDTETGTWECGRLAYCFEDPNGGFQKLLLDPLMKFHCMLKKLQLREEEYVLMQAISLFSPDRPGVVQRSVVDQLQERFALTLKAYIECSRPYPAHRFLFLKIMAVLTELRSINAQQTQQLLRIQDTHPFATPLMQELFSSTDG
Outline: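 Luminescent readout (One-Glo luciferase, 30 min room temperature) followed 24 hr compound treatment at 37 C of rPXR cells plated 2,000 per well and preincubated 5hr; qHTS format with compounds delivered in DMSO.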

[19] = molecular target: Nuclear receptor subfamily 1 group I member 2 (Homo sapiens) (UniProt O75469); assay: CYP3A4 induction through human pregnane X receptor (PXR) by small molecules, qHTS assay (AID 1346984); further: nearly all actives have a fitted effect of over 40% in size
Outline: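 Read-out is luminescence after One-Glo addition, following a 3 hr, 37C incubation with Luciferin-IPA CYP3A4 substrate (3uM final). Before that, compounds were on DPX-2 cells (HepG2 co-transfected with PXR element plus CYP3A4-promoter luciferase) for 24 hr at 37C.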

[20] = molecular target: Nuclear receptor subfamily 1 group I member 2 (Homo sapiens) (UniProt O75469); assay: Human pregnane X receptor (PXR) activation by small molecules, qHTS assay (AID 1346985); further: nearly all actives have a fitted effect of over 40% in size
Outline: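 DPX-2 cells (HepG2 co-transfected with a PXR response element and a CYP3A4-promoter luciferase construct) were seeded at 2,000 per well, rested 5 hr at 37C, then exposed to DMSO-dissolved compounds for 24 hr. Activation was read as luciferase luminescence.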
On the % scale 0 is the no-effect control and ±100 the full control effect.

CC(C)(C)N(CCO)CCO
active: Potency [16] 63.1 µM
inactive: Potency [1] | outcome [2] | Potency [3] | Potency [4] | Potency [5] | Potency [6] | outcome [7] | outcome [8] | outcome [9] | outcome [10] | outcome [11] | Potency [12] | outcome [13] | Potency [14] | outcome [15]

CCCCC1CCCCC(=O)O1 (stereo not drawn)
inactive: Potency [1] | outcome [2] | Potency [3] | Potency [4] | Potency [5] | Potency [6] | outcome [7] | outcome [8] | outcome [9] | outcome [10] | outcome [11] | Potency [12] | outcome [13] | Potency [14] | outcome [15] | outcome [17] | Potency [16]

Cc1ccc(N)cc1[N+](=O)[O-]
inactive: Potency [1] | outcome [2] | Potency [3] | Potency [4] | Potency [5] | Potency [6] | outcome [7] | outcome [8] | outcome [9] | outcome [10] | outcome [11] | Potency [12] | Potency [14] | outcome [15] | outcome [17]

CCCc1ccc(N)cc1
inactive: Potency [1] | outcome [2] | Potency [3] | Potency [4] | Potency [5] | Potency [6] | outcome [7] | outcome [8] | outcome [9] | outcome [10] | outcome [11] | Potency [12] | outcome [13] | Potency [14] | outcome [15] | outcome [17]

NC(=S)Nc1cccc2ccccc12
inactive: activity change, negative = inhibition [1] 2.83% [at 8.39 µM] | activity change, negative = cytotoxicity [2] 0.0918% [at 8.39 µM] | activation [3] -0.12% [at 8.39 µM] | activity change, negative = inhibition [4] -2.03% [at 8.39 µM] | activity change, negative = cytotoxicity [5] -13.4% [at 8.39 µM] | activity change, negative = cytotoxicity [6] -0.848% [at 8.39 µM] | viability change, negative = cytotoxic [7] 11.5% [at 6.97 µM] | activity change, negative = cytotoxicity [8] -4.69% [at 6.97 µM] | activation [9] -0.913% [at 6.97 µM] | activity, negative = inhibition [10] -0.447% [at 4.65 µM] | activation [11] -0.377% [at 5.23 µM] | activity change, negative = cytotoxicity [12] -0.344% [at 8.39 µM] | caspase activation [13] 1% [at 8.39 µM] | activity change, negative = cytotoxicity [14] -1.57% [at 8.39 µM] | caspase-3/7 activation [15] 0.137% [at 8.39 µM] | activity change, negative = cytotoxicity [17] -1.33% [at 8.39 µM] | activation [16] -0.9% [at 8.39 µM]

CC(C)[C@H](N)C(=O)OCCOCn1cnc2c(=O)[nH]c(N)nc21
inactive: Potency [1] | outcome [2] | Potency [3] | Potency [4] | Potency [5] | Potency [6] | outcome [7] | outcome [8] | outcome [9] | outcome [10] | outcome [11] | Potency [12] | Potency [14] | outcome [15] | outcome [17] | max activation [18] -4.04% | Potency [19] | Potency [20]

O=C(O)c1ccccc1S
inactive: Potency [1] | outcome [2] | Potency [3] | Potency [4] | Potency [5] | Potency [6] | outcome [7] | outcome [8] | outcome [9] | Potency [12] | outcome [13] | Potency [14] | outcome [15] | outcome [17]

CC1CCN(CCCC(=O)c2ccc(F)cc2)CC1
inactive: Potency [1] | outcome [2] | Potency [3] | Potency [4] | Potency [5] | Potency [6] | outcome [7] | outcome [8] | outcome [9] | outcome [10] | outcome [11] | Potency [12] | outcome [13] | Potency [14] | outcome [15] | outcome [17] | Potency [16] | max activation [18] -4.88% | Potency [19] | Potency [20]
